Sampled rows, rich in hits. Any-hit rate of the full collection: about 3.9%.
GALK inhibitor: inhibitors of human galactokinase; 0.007% of 270,000 active; Potency, µM (doses to about 57.5 µM), without a hit: at the highest dose activity change, negative = inhibition, actives largely listed as inhibitors; Purified GALK, Kinase-Glo residual ATP luminescence; P51570; note: potency is the fitted concentration of half-maximal effect; % is set by controls: 0 for no effect and ±100 for the full control effect
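Luminescence from leftover ATP (Ultra-Glo luciferase/luciferin) served as read-out after a 1 h room-temperature reaction of 5 nM GALK with 35 uM ATP and 100 uM galactose.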
USP2a inh: inhibitors of human ubiquitin-specific protease USP2a | O75604 | USP2 core, Ub-CHOP2 coupled fluorogenic reporter, 485/531 | Potency, µM (titrated, usually from 38.3 µM), without a hit: at the top dose activity change, negative = inhibition, hits mostly inhibitors | 0.01% of 330,000 active;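 note: potency is the fitted concentration of half-maximal effect; plate controls were DMSO wells for no effect and full inhibition by NEM control for full effect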
Target sequence (O75604 whole entry, looked up): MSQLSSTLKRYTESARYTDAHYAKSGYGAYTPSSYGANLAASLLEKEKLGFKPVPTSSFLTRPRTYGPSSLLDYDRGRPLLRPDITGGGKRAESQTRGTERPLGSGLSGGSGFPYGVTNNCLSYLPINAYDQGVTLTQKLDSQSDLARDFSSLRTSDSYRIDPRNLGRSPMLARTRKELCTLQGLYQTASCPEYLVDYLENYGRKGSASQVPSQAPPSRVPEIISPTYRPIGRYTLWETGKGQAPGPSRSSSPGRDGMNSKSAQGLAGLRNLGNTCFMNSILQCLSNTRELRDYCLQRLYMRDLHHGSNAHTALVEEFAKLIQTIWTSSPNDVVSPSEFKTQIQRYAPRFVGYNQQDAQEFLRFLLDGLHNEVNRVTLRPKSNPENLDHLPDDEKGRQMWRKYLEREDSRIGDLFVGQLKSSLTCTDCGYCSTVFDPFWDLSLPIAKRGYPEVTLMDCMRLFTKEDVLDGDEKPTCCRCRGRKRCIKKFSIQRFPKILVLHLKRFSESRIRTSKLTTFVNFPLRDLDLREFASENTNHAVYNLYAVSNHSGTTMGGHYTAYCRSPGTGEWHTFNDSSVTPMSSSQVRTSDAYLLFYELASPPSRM
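Cell-free coupled assay: 10nM USP2 core preincubated 30min RT with compound in Tris-HCl pH 8.0/CaCl2/CHAPS buffer, then 25nM Ub-CHOP2 and 25nM reporter substrate; fluorescence (Ex 485/Em 531) read after 60min RT, normalized to NEM inhibition, concentration-response curves fitted.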
D1 antagonist: blocks dopamine activation of the human D1 receptor. P21728. HEK293 TREx D1 cells, calcium flux, dopamine EC80; hits give low values. activity change, negative = inhibition, % at 10 µM. 3.2% of 360,000 active; in the data active = activity change below about -30%; note: % is set by controls: 0 for no effect and ±100 for the full control effect
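Tetracycline-induced HEK293 T-REx cells with force-coupled D1 receptor were loaded with a no-wash calcium dye. Compound was added after a 10 s baseline and read kinetically for 180 s; EC80 dopamine was then added and calcium flux followed another 180 s.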
Eya2 phos inh: Eya2 (human) phosphatase inhibition. O00167. recombinant Eya2, OMFP fluorescence dephosphorylation (OMFP is methylfluorescein phosphate). Potency, µM (highest dose often 76.9 µM), for inactives: at the highest dose activity, negative = inhibition, hits mostly inhibitors. 0.006% of 330,000 active; note: potency is the fitted concentration of half-maximal effect; % is set by controls: 0 for no effect and ±100 for the full control effect
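Eya2 protein (added as 0.2 uM solution) was preincubated with compound for 10 min at ambient temperature in 50 mM HEPES pH 7.5, 50 mM NaCl, 5 uM MgCl2, 0.05% BSA, 1 mM DTT. OMFP (added at 50 uM) then reacted 10 min; fluorescence read at 485/525 nm.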
D1 agonist: human D1 receptor agonism; P21728; HEK293 T-REx D1 cells, calcium flux, agonist mode; activation, % at 2 µM; 1% of 360,000 active; in the data active = activation above about 30%; note: 0% is about no effect
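Tetracycline-induced HEK293 TREx D1 cells, force-coupled to calcium signalling, were dye-loaded with a no-wash calcium kit. Compound was pin-added after a 10 s baseline. Fluorescence was read kinetically at 1 cycle/s for 180 s, with calcium rises flagged as agonism.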
D1 PAM: enhances dopamine response at the human D1 receptor; 0.036% of 360,000 active; AID 504651; potentiation, % at 10 µM; P21728; HEK293 TREx D1 cells, calcium flux, dopamine EC20 potentiation; in the data active = potentiation above about 30%; note: 0% is about no effect
Numbers without * were called inactive; ? = inconclusive; · = not tested or not shown. Unless noted, calls come from the whole dose curve; as a rule, active = well fitted inhibition curve with a large enough effect; inconclusive = small, poorly fitted or top-dose-only effect, or effect the other way; inactive = flat fitted curve, though single readings scatter.

SMILES	GALK inhibitor	USP2a inh	D1 antagonist	Eya2 phos inh	D1 agonist	D1 PAM
CCOC(=O)c1ccccc1NC(=O)CSc1nnc(CC)n2c1cc1occc12	·	·	8	·	1	1
Cc1cccc(NC(=O)c2ccc(C3SCC(=O)N3CCc3ccccc3)cc2)c1 (configuration not stated)	0%	2%	-2	4%	2	-1
Oc1cc2c(cc1O)[C@@H](c1ccccc1)CNCC2	·	1%	-91*	6%	5	-6
Cc1ccc(CNC(=O)c2c(C)oc3nc(C)nc(N4CCOCC4)c23)cc1	·	·	1	·	0	4
CC(C)c1noc(-c2ccccc2OCC(=O)Nc2ccc([N+](=O)[O-])cc2)n1	·	·	6	·	0	-1
CC(=O)N1CCCc2cc(S(=O)(=O)NCc3cccc(C)c3)ccc21	·	·	-24	·	9	-1
CCCCOc1ccccc1C(=O)Nc1nonc1-c1ccccc1	·	·	-6	·	18	0
COc1ccc2c(CNC3CCCCCC3)c(C(=O)O)n(Cc3ccccc3F)c2c1	·	·	-1	·	-1	-2
COc1cc(N)c(Cl)cc1C(=O)N[C@@H]1CCN(CCCOc2ccc(F)cc2)C[C@@H]1OC	-1%	8%	-58*	-14%	4	-3
CC(C)CC(NC(=O)C1CCC(C)CC1)C(=O)Nc1ccccn1 (configuration not stated)	3%	2%	-32*	-4%	0	-7
CCOC(=O)CN(C(=O)CSc1nnc(C)n1-c1ccccc1)c1ccccc1	-2%	0%	-52*	25%	1	-4
COc1ccc(OC)c(NC(=O)c2cc(-c3ccc(Cl)s3)nc3ccccc23)c1	·	·	3	·	1	0
CCCCNC(=O)/C(=C\c1ccc([N+](=O)[O-])o1)NC(=O)c1ccccc1	3%	-1%	-39*	6%	3	-3
COc1cccc(-c2ccc(NC(=O)C3CCCN(CCCn4nc(C)cc4C)C3)cc2)c1 (configuration not stated)	7%	-2%	-21	11%	41*	-7
CC(NC(=O)C1CCN(C(=O)N2CCOc3ccc(Cl)cc32)CC1)c1ccccc1 (configuration not stated)	·	·	13	·	-1	-3
N#Cc1ccccc1Cn1c(=O)n(-c2ccc(F)c(Cl)c2)c(=O)c2sccc21	·	·	-13	·	4	0
O=C1c2cccc3c([N+](=O)[O-])ccc(c23)C(=O)N1c1nccs1	-4%	10%	·	-4%	-1	-3
S=C(N/N=C/c1ccc(Cl)cc1)N1CCOCC1	1%	-5%	-37*	5%	1	-9
CCN1CCN(CCOc2ccc(Cl)cc2)CC1	5%	-10%	-1	-3%	12	-5
CC1CCN(S(=O)(=O)c2ccc(N3CCCCS3(=O)=O)cc2)CC1	·	·	-29	·	3	1
Fc1ccc(C(NCCc2ccc(Cl)cc2)c2nnc(-c3ccccc3)o2)c(Cl)c1 (configuration not stated)	·	·	-16	·	64*	9
CN1CCc2c(sc3c2C(=O)NC(c2ccccc2)N3)C1 (configuration not stated)	·	12%	23	-10%	11	-2
O=C(CCSCc1cnn(-c2ccccc2)c1-n1cccc1)NCc1ccc(Cl)cc1	·	·	-52*	·	-1	1
Cc1ccc(Cc2nc3ccccc3nc2SCC(=O)N2CCN(c3ccccc3F)CC2)cc1	·	·	-6	·	0	-3
CCCCn1cc(C(=O)c2cc(Br)ccc2O)cc(C#N)c1=O	3%	-2%	-21	12%	31*	-9
SMILES	GALK inhibitor	USP2a inh	D1 antagonist	Eya2 phos inh	D1 agonist	D1 PAM
Nc1[nH]c2cc([N+](=O)[O-])ccc2c1-c1ccccn1	2%	-5%	-12	-4%	65*	-12
C=CCNC(=O)COC(=O)c1ccc(Sc2nncn2C)c([N+](=O)[O-])c1	-1%	3%	-32*	1%	0	2
O=C(COc1ccc2ccccc2c1)NNC(=O)Cc1ccccc1	·	1%	-8	-12%	5	-7
O/C(=C\c1ccc2ccccc2n1)c1ccncc1	·	1%	6	-6%	45*	-3
Cc1ccccc1-n1c(SCC(=O)Nc2ccc(Cl)cc2Cl)nc(O)cc1=O	·	·	-13	·	2	-3
Cc1cc(/C=C2\SC(=O)NC2=O)c(C)n1-c1ccc(N(C)C)cc1	-3%	-2%	-52*	0%	-3	-10
O=C(CCCSc1nc2ccccc2[nH]1)Nc1nnc(C2CC2)s1	-2%	13%	-36*	-2%	4	-11
COc1ccc(CCNc2ncnc3c2c(-c2ccccc2)cn3-c2ccc(Cl)cc2)cc1OC	·	·	-20	·	4	-2
COc1ccc(NC(=O)CN2CCC(C(N)=O)(N3CCCCC3)CC2)c(OC)c1	0%	-2%	-37*	6%	0	-8
c1ccc(-c2ccccc2OCCCN2CCCCC2)cc1	3%	2%	-54*	-5%	15	-3
O=C(CCCSc1ccc(Cl)cc1)Nc1cc(S(=O)(=O)N2CCOCC2)ccc1O	·	1%	-45*	-13%	4	-5
COc1cccc(-n2cc(C(=O)NCc3ccccc3OC)c3ccccc3c2=O)c1	·	·	-1	·	1	-3
COc1ccc(OC)c(NC(=O)Cn2cc(C(=O)c3ccc(Cl)cc3)c(=O)c3cc(OC)ccc32)c1	·	·	21	·	1	0
c1ccc(COc2ccccc2CNc2nn[nH]n2)cc1	11%	-1%	-75*	-9%	0	9
COc1cc(Nc2nc3ccccc3nc2NS(=O)(=O)c2ccc([N+](=O)[O-])cc2)cc(OC)c1OC	6%	2%	-74*	5%	1	-20
CCOC(=O)C1=C(O)C(=O)N(c2ccc(S(N)(=O)=O)cc2)C1c1ccc(Br)cc1 (configuration not stated)	0%	-4%	-2	-9%	8	-1
O=[N+]([O-])c1ccc(CSc2ccccn2)cc1	-4%	4%	-4	-14%	1	-1
CC(C)Sc1nc2ccc(Br)cc2[nH]1	-1%	3%	-33*	2%	5	-5
